Experiments:
Assay in all cases: log2 ratio of Biotin-Ahx-Ub-VS probe labelling (fragment/DMSO); higher = less target engagement (more negative = stronger competition), active = hit call of the paper (q ≤ 0.05, log2 ratio ≤ -1)
Conditions in all cases: compound concentration: 200 uM; treatment time: 3 h
[1] = target: T1, USP19 (UniProt O94966)
T1 sequence (whole entry): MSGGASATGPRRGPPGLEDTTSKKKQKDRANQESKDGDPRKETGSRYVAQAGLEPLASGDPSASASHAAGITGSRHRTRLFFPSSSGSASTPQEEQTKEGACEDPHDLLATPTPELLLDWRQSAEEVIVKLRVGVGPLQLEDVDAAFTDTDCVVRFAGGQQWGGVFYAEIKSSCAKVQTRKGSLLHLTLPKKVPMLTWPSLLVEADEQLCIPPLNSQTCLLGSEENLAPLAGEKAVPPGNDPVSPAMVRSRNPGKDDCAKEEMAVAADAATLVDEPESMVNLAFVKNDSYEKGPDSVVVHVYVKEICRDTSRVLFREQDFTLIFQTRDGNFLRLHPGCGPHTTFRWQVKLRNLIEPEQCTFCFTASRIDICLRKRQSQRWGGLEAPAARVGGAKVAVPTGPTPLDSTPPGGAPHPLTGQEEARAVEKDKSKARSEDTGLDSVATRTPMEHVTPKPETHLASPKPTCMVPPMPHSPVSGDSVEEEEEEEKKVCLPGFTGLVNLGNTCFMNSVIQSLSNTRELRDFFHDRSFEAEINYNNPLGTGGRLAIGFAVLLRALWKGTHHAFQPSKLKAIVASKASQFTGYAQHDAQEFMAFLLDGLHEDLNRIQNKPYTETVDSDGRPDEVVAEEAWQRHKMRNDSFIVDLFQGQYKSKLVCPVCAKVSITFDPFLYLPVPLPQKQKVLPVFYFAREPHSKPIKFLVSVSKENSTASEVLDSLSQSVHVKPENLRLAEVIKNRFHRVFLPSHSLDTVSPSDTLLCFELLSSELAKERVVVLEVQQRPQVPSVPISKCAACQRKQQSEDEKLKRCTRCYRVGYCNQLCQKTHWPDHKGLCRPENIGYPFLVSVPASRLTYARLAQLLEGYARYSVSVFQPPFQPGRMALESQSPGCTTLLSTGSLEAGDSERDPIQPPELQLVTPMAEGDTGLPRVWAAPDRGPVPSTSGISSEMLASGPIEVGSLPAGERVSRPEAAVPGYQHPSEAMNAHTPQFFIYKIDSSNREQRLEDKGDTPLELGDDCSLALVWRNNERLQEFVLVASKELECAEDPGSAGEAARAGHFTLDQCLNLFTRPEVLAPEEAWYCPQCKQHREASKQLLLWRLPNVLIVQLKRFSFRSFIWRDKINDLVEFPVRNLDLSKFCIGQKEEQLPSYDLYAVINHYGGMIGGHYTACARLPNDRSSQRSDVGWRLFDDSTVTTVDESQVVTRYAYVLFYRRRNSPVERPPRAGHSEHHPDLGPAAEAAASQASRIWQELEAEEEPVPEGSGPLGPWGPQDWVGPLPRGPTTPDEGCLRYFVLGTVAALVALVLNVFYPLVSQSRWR
Procedure, shortened: (§1)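 HEK293T lysate (495 µg per sample, in Tris/CHAPS/IGEPAL buffer with protease inhibitors) was treated in triplicate with fragment at 200 µM or with DMSO for 3 h. It was then treated with Biotin-Ahx-Ub-VS (0.5 µM final) for 1 h. Labelled DUBs were NeutrAvidin-enriched, digested with LysC and trypsin, and run by diaPASEF LC-MS/MS. Spectronaut label-free quantities were global-median-normalised. Values are average log2 ratios fragment/DMSO by unpaired t-test, using proteins with ≥2 unique peptides.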

[2] = target: USP24 (UniProt Q9UPU5)
Procedure, shortened: as §1

[3] = target: T2, USP25 (UniProt Q9UHP3)
T2 sequence (whole entry): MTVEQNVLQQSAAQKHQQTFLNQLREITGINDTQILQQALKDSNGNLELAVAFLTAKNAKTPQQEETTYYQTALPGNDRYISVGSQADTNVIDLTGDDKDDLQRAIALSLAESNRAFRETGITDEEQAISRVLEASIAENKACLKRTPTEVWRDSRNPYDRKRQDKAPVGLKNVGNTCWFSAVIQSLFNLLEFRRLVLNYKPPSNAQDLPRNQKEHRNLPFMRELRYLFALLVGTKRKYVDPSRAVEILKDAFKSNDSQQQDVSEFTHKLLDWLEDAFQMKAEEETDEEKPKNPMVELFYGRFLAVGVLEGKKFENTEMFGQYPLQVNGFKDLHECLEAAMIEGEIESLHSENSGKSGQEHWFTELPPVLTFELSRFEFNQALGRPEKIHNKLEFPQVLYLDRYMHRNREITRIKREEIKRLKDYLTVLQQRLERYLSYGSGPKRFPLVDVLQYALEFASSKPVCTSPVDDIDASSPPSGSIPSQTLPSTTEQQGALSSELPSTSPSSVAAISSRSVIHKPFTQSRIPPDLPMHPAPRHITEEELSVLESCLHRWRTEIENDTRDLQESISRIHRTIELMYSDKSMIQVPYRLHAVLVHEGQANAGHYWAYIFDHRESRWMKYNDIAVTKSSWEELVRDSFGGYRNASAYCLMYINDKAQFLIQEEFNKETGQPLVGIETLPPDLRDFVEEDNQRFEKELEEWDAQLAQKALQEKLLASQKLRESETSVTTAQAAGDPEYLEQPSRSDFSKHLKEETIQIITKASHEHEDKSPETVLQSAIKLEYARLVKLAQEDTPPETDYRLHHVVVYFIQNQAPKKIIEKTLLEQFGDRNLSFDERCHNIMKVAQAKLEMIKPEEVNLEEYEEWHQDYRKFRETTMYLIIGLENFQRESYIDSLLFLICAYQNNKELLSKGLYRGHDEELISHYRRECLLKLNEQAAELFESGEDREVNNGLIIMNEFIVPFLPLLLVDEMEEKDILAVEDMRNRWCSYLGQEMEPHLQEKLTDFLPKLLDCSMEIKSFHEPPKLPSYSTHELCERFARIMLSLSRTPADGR
Procedure, shortened: as §1

[4] = target: T3, USP28 (UniProt Q96RU2)
T3 sequence (whole entry): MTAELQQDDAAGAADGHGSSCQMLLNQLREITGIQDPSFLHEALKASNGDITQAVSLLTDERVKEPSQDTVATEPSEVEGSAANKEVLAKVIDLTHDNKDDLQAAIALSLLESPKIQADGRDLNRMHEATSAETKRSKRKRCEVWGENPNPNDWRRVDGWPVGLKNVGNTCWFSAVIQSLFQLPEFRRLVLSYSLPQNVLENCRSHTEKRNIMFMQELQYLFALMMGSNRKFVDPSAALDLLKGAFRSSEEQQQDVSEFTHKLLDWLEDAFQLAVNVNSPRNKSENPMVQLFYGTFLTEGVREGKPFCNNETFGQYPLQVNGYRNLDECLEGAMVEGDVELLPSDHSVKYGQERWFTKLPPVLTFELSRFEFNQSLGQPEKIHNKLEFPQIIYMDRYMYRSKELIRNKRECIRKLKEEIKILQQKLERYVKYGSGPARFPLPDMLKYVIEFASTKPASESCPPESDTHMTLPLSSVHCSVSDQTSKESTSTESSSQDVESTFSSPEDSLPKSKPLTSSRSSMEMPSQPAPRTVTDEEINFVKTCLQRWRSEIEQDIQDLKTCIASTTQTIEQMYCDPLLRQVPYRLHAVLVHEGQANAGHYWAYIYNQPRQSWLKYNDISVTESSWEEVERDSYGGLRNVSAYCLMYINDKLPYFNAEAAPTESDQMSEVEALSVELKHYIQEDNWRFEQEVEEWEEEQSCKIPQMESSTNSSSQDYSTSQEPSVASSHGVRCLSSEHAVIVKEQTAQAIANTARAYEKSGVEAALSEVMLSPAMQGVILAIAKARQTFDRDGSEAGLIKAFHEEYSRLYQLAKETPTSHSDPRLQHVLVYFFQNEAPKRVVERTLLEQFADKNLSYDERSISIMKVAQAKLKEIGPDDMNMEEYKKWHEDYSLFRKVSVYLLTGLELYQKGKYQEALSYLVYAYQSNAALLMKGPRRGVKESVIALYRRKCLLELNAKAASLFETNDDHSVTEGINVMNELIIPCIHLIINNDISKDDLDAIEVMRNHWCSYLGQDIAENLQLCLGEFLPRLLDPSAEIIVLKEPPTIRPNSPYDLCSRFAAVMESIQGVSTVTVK
Procedure, shortened: as §1

Measured: log2 ratio of Biotin-Ahx-Ub-VS probe labelling

Sequence of USP24 (Q9UPU5 whole entry): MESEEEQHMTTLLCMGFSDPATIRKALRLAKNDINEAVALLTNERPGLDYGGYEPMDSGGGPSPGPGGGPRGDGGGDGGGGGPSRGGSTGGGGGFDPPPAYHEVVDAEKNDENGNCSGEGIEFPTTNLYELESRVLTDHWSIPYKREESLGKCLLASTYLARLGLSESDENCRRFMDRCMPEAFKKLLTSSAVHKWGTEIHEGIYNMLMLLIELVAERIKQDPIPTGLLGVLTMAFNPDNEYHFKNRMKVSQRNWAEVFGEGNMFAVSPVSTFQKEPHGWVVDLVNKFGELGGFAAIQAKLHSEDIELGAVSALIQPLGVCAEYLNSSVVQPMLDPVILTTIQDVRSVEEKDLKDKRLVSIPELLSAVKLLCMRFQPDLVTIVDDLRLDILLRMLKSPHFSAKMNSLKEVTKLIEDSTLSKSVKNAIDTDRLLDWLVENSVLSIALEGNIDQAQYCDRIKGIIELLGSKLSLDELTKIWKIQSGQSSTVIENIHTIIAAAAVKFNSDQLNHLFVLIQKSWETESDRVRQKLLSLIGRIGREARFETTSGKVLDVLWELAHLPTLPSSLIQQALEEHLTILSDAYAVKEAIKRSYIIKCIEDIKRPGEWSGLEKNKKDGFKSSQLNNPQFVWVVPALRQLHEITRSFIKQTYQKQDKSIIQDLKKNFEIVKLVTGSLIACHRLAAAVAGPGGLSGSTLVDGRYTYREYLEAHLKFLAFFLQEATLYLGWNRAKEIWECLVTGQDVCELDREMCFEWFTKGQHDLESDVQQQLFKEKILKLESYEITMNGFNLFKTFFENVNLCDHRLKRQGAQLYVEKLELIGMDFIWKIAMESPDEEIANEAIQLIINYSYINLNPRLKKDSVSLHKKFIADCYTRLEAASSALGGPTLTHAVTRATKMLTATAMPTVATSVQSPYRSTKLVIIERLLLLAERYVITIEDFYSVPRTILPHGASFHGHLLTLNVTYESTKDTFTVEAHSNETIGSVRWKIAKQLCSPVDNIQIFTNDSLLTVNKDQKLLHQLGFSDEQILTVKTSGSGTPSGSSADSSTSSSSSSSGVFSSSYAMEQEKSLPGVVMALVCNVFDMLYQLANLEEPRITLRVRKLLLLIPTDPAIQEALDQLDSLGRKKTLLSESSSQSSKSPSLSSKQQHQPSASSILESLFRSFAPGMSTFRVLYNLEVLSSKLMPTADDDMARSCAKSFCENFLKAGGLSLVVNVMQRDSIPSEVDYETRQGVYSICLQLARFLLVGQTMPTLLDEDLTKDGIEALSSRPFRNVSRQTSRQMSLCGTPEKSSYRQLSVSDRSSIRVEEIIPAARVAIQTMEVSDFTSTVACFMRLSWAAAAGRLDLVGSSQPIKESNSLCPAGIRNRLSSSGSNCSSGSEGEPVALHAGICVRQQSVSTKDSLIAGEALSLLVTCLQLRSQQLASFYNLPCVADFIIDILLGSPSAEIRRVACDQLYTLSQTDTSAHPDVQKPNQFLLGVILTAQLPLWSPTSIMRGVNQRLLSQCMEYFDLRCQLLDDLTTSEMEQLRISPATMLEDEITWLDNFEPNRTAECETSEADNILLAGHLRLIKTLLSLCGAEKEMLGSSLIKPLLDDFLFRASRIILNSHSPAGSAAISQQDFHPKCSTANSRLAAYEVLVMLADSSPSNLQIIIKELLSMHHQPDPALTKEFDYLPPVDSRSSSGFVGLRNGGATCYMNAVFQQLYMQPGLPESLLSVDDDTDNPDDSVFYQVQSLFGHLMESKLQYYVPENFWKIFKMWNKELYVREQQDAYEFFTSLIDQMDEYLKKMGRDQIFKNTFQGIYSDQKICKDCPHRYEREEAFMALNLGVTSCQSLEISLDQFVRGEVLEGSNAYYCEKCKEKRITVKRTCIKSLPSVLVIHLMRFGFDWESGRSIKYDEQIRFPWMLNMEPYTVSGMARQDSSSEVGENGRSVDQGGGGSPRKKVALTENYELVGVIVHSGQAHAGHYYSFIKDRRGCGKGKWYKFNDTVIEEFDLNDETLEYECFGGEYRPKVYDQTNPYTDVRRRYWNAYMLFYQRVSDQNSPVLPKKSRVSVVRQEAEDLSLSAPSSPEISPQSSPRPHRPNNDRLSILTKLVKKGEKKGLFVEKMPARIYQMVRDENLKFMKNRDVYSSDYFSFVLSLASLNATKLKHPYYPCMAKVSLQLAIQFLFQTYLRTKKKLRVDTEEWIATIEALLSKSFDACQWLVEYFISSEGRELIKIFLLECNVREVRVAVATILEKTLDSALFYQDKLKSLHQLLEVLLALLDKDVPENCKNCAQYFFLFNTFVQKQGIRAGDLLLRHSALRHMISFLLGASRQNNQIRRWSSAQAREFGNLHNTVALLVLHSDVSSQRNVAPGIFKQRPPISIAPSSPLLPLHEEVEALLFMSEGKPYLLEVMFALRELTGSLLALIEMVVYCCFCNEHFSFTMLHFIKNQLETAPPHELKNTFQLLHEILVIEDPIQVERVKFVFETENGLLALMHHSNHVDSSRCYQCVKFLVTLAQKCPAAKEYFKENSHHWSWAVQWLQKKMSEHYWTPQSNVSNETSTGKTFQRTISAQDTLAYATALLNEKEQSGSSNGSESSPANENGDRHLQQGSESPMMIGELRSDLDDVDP

CS(=O)(=O)c1ccc(CNC(=O)CCl)cc1
inactive: [1] -0.123 | [2] -0.159 | [3] -0.385 | [4] -0.583
